Assay results: PubChem BioAssay (NCI)
The panel holds about 83,000 compounds, 20% with a hit somewhere; the sample as a whole holds those more often.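 In brief: 96-well plates, 48 h treatment, single concentration, percent growth endpoint.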 Unmarked numbers belong to inactive results. Calls of active or inactive are those of the source. Rule for the calls: active = growth percent below 10; inactive = the rest.

Tests used:
Test in all cases: NCI-60 one-dose screen, 48 h (100 = growth as untreated, 0 = no growth, -100 = all killed)
Details in all cases: 10 µM unless noted
NCI-H23 lung = system: NCI-H23 lung
NCI-H226 lung = system: NCI-H226 lung
NCI-H322M lung = system: NCI-H322M lung
HOP-62 NSCLC = system: HOP-62 NSCLC
NCI-H460 lung = system: NCI-H460 lung
NCI-H522 lung = system: NCI-H522 lung
A549/ATCC NSCLC = system: A549/ATCC NSCLC
786-0 renal = system: 786-0 renal
COLO 205 colon = system: COLO 205 colon
DU-145 prostate = system: DU-145 prostate
K-562 leukemia = system: K-562 leukemia
MALME-3M melanoma = system: MALME-3M melanoma
MDA-MB-231 breast = system: MDA-MB-231 breast
RXF 393 renal = system: RXF 393 renal
SF-268 CNS = system: SF-268 CNS
SF-295 CNS = system: SF-295 CNS
SF-539 CNS = system: SF-539 CNS
UACC-257 melanoma = system: UACC-257 melanoma
M14 melanoma = system: M14 melanoma

SMILES | growth (NCI-H23 lung) | growth (NCI-H226 lung) | growth (NCI-H322M lung) | growth (HOP-62 NSCLC) | growth (NCI-H460 lung) | growth (NCI-H522 lung) | growth (A549/ATCC NSCLC) | growth (786-0 renal) | growth (COLO 205 colon) | growth (DU-145 prostate) | growth (K-562 leukemia) | growth (MALME-3M melanoma) | growth (MDA-MB-231 breast) | growth (RXF 393 renal) | growth (SF-268 CNS) | growth (SF-295 CNS) | growth (SF-539 CNS) | growth (UACC-257 melanoma) | growth (M14 melanoma)
Cc1ccc([C@H]2c3[nH]c4ccccc4c3C[C@H]3C(=O)N(CCCCCCC(=O)NO)CC(=O)N23)cc1 | 63.8% | 94.2% | 55.6% | 52.9% | 48.7% | 24.2% | 85.6% | 82.1% | 47.3% | 60.5% | 20.2% | 19.5% | 44.4% | 51.5% | 68.6% | 67.4% | 52.6% | 50.5% | 43.6%
CCSc1cnnc2ccccc12 | 101% | 101% | 118% | 104% | 118% | 97.8% | 108% | 109% | 111% | 113% | 85.7% | 124% | 103% | 123% | 102% | 117% | 106% | 113% | 105%
NC(=O)c1ccc[n+](Cc2ccccc2)c1 | 96.1% | 102% | 104% | 127% | 108% | 99.3% | 94.3% | 109% | 112% | 101% | 113% | 75.4% | 105% | 97.6% | 107% | 109% | 96.7% | 95.3% | 96.3%
C[C@@H]1N=C(c2ccc3ccccc3c2)Nc2nc3ccccn3c2C1=O | 46.1% | 64.5% | 73.2% | 36.7% | 15.2% | 29.4% | 39.5% | 69.3% | 22.8% | 73.3% | 27.6% | 42.3% | 52.5% | 49.9% | 58% | 14.9% | 37.2% | 40.9% | 19.8%
O=C1NN(C(=O)c2ccccc2)C(c2ccc(Cl)c(Cl)c2)=C/C1=C\c1ccccc1[N+](=O)[O-] | -16.9% [6.75 µM] (active) | -10.3% [6.75 µM] (active) | 27.1% [6.75 µM] | 37.8% [6.75 µM] | -25% [6.75 µM] (active) | -11.1% [6.75 µM] (active) | 14.4% [6.75 µM] | 31.1% [6.75 µM] | -79.4% [6.75 µM] (active) | 25.3% [6.75 µM] | 15.1% [6.75 µM] | 56.5% [6.75 µM] | 49.9% [6.75 µM] | 7.22% [6.75 µM] (active) | 49% [6.75 µM] | -37.5% [6.75 µM] (active) | 15.2% [6.75 µM] | 35.4% [6.75 µM] | -28% [6.75 µM] (active)
O=C(/C=C/c1ccco1)c1ccccc1O | 93.5% | 99.6% | 105% | 109% | 108% | 88.3% | 101% | 96.8% | 119% | 108% | 117% | 121% | 111% | 92.4% | 99.4% | 110% | 98.2% | 112% | 105%
COC1(OC)C2(Cl)CCC1(Cl)C(Cl)=C2Cl | 99.4% | 98.2% | 100% | 129% | 106% | 97% | 95.6% | 102% | 128% | 108% | 110% | 99.4% | 106% | 107% | 106% | 105% | 101% | 93.2% | 96.9%
O=C(CSc1nnc(Cc2ccccc2Nc2c(Cl)cccc2Cl)n1-c1ccccc1)N1N=C(c2ccc3ccccc3c2)CC1c1ccc(Cl)cc1 (configuration not stated) | 96.2% | 98.8% | 90.7% | 92.7% | 106% | 66.1% | 96.3% | 95.9% | 102% | 94.3% | 101% | 95.4% | 104% | 124% | 89.1% | 100% | 106% | 117% | 98.4%
